Bioassay records as filed in PubChem BioAssay.
GLP-1R agonist: qHTS of GLP-1 Receptor Agonists. Potency, µM (series often up to 45.6 µM), for the others: top-dose activation, actives largely listed as activators. Glucagon-like peptide 1 receptor (Homo sapiens), P43220. hit rate 0.007% among 380,000. HEK293 GLP-1R CRE-luciferase, luminescence, 4-6 h; cells express a hypersensitive GLP-1R form; note: % of control where 0% means no effect
GLP-1R inv ag: qHTS of GLP-1 Receptor Inverse Agonists (Inhibition Mode) | Potency, µM (series often up to 38.3 µM), for inactives: at the top dose activity change, negative = inhibition, actives largely listed as inhibitors | HEK293 GLP-1R CRE-luciferase, luminescence, 24 h; GLP-1R form is constitutively active | Glucagon-like peptide 1 receptor (Homo sapiens), P43220 | hit rate 1.6% among 410,000; note: % is set by controls: 0 for no effect and ±100 for the full control effect; nearly all actives have a fitted effect of over 55% in size
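Luminescence readout: a drop in cAMP-driven luciferase signal flags inverse agonism at a constitutively active GLP-1R stably expressed in HEK293. Compound exposure lasted 24 hr at 37 deg C, 5% CO2.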
PTHR1 ag: qHTS for PTHR1 Agonists: Primary Screen | HEK293 GP2 PTHR1 cells, GloSensor cAMP luminescence, 1 h | Potency, µM (doses to about 115 µM), for the others: at the highest dose activation, most hits filed as activators | hit rate 0.075% among 410,000; note: nearly all actives have a fitted effect of over 55% in size
Target sequence (Q03431 whole entry, looked up): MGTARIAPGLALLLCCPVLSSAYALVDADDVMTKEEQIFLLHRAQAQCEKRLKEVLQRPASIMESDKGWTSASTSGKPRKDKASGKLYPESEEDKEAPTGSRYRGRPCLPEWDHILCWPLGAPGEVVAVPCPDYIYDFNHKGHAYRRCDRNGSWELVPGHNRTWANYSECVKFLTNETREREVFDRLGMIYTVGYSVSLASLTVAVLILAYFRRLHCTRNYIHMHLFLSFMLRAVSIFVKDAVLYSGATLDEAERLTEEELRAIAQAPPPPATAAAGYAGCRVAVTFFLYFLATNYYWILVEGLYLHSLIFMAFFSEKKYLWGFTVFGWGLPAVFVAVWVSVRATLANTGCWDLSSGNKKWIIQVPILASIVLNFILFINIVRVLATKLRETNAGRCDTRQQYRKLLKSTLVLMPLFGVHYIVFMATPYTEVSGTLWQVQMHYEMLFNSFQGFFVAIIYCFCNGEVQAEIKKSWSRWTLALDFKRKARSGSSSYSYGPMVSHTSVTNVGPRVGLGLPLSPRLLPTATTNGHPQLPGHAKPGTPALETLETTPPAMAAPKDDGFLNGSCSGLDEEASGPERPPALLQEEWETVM
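HEK-293-derived GP2 cells expressing PTHR1 and a GloSensor cAMP reporter, 3,000/well, plated overnight, given luciferin plus IBMX (each 0.5 mM as added) for 1 h at 37 °C, then compound for 1 h at 37 °C. Luminescence was read after 15 min at room temperature.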
GLP1R cytotox: qHTS of GLP-1 Receptor Inverse Agonists: Cytotox Screen; HEK293 cAMP-luciferase reporter cells, luminescence, 24 h; Potency, µM (series often up to 38.3 µM), for inactives: top-dose activity change, negative = inhibition, usual class: inhibitors; hit rate 0.13% among 410,000;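 note: loss of luciferase light is scored as toxicity; % is set by controls: 0 for no effect and ±100 for the full control effect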
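To flag toxic compounds, the library was rerun on cells for 24 hr at 37 deg C and 5% CO2. Viability-linked luminescence was captured 12 min after adding luciferase detection reagent.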
* hit, by the source's call; i = inactive; ? = inconclusive; nt = no result shown; [ ] = dose if it differs, or a comment. Only some compounds are listed: those with a hit (about 1.7% of all), similar ones and a draw of the others. Calls come from the whole dose curve; as a rule, active = well fitted curve in the direction sought with a large enough effect; inconclusive = small, poorly fitted or top-dose-only effect, or another doubt; inactive = no such curve, though single readings can be large; an effect the other way counts as inactive or inconclusive. Potency is the fitted concentration of half-maximal effect.

SMILES	GLP-1R agonist	GLP-1R inv ag	PTHR1 ag	GLP1R cytotox
CC(C)Nc1cc(C(F)(F)F)nc(-c2ccccn2)n1	-7%	-15%	-5%	?
CCOc1ccc(/C=C/C(O)=C2/C(=O)NC3(C)CC2c2ccccc2O3)cc1OC (centres undefined)	9%	?	-34%	0%
Cc1cccc(NC(=O)C23CCC(C)(C2Br)C3(C)C)c1 (centres undefined)	2%	3.5µM*	i	9%
O=C(CC(C(=O)c1ccccc1)c1ccccc1)c1ccccc1 (centres undefined)	2%	10µM*	-7%	9%
Cc1ccc(NC(=O)CN(C)C(=O)Cc2ccc(Cl)cc2Cl)cc1	8%	?	-1%	10%
CCOC(=O)c1[nH]c2ccc(C)cc2c1NC(=O)CN1CCCCC1	4%	?	17%[57.5 µM]	-12%
O=C(Nc1ccc(OC(F)(F)F)cc1)N1CCc2nc(NCc3cccc(Oc4ccccc4)c3)ncc2C1	8%	-63%	-91%	-17%
Cc1ccccc1C(=O)Nc1cc(-c2cc(C(C)(C)C)oc2C)nn1C	23%	10µM*	-43%	-9%
Cc1ccc(-n2c(SCC(N)=O)nc3c(oc4ccccc43)c2=O)cc1C	nt	3%	-26%	5%
O=S(=O)(Nc1cc(C(F)(F)F)ccc1N1CCOCC1)c1ccccc1	-2%	-27%	i	3%
CCc1cccc(CC)c1NC(=O)c1cc(S(=O)(=O)N2CCc3ccccc32)cn1C	nt	-2%	i	7%
Cc1cccc(N2CCN(C(=O)c3cccn4c(=O)c5cc(Cl)ccc5nc34)CC2C)c1 (centres undefined)	nt	-8%	-47%	5%
Cc1cc2oc(C(=O)N(Cc3ccc(N(C)C)cc3)CC3CCCO3)c(C)c2cc1Cl (centres undefined)	nt	-15%	-24%	-14%
CCN(C(=O)CSc1nc2ccccc2n1Cc1ccc(F)cc1Cl)c1ccccc1	nt	?	-32%	-13%
Cc1cccn2c(=O)cc(CSc3nnc(NC(=O)c4ccc(F)cc4)s3)nc12	nt	4%	-2%	5%
Cc1noc(/C=C/c2ccccc2F)c1S(=O)(=O)N1CCC(C(=O)N(C)Cc2ccco2)CC1	nt	?	i	-5%
O=C(CC1C(=O)NCCN1C(=O)Nc1ccc(Cl)cc1)Nc1ccc(F)cc1 (centres undefined)	7%	11µM*	14%	-10%
CCOc1ncccc1C(=O)OCc1ccc(C(=O)OC)cc1	11µM*	7%	-53%	?
Cc1cc(C)cc(NC(=S)N=Nc2c(O)n(C)c3ccc(S(=O)(=O)N4CCOCC4)cc23)c1	1%	?	i	?
Cc1cc(=O)n2c(nc3ccccc32)[nH]1	12%	103%	32µM*	17%
CCN(CC)CC#CC(OC)(c1ccccc1)c1ccccc1	-1%	5µM*	-8%	-9%
C=CC[C@@H](CC(=O)N(CCO)Cc1ccccc1)C(=O)N[C@@H](COC(=O)[C@@H](CC=C)CC(=O)OC(C)(C)C)Cc1c[nH]c2ccccc12	-3%	10µM*	3%	?
CSC(=Nc1ccccc1)N=C(SCc1ccccc1)N(C)C	-24%	3.5µM*	-6%	5.6µM*
Cc1nn2c(NC(C)C)c3c(nc2c1-c1ccccc1)CCC3	23%	10µM*	-61%	-8%
O=C(Nc1ccc(F)c(F)c1)c1cc(S(=O)(=O)NC2CCCC2)ccc1F	nt	10µM*	i	-3%
SMILES	GLP-1R agonist	GLP-1R inv ag	PTHR1 ag	GLP1R cytotox
CC(=O)N1c2ccc(S(=O)(=O)N(C)CC(=O)N(Cc3ccccc3)C(C)C)cc2CC1C (centres undefined)	nt	9%	-2%	-2%
Cc1ccsc1CN(C(=O)c1ccc(OCC(C)C)cc1)C1CCS(=O)(=O)C1 (centres undefined)	nt	-16%	-5%	0%
CCC(C)NC(=O)Cn1ncc2c(C)n(Cc3ccc(F)cc3)c(C)c2c1=O (centres undefined)	nt	-6%	i	6%
O=c1c(-c2ccccc2)nc2ccccc2n1C(CCc1ccccc1)c1nc2ccccc2[nH]1 (centres undefined)	nt	10µM*	0%	-15%
c1ccc(-c2csc(Nc3ccccn3)n2)cc1	17%	10µM*	-92%	-11%
O=C(Cc1ccccc1F)Nc1nc(-c2ccc(F)cc2)cs1	2%	8.9µM*	-21%	-8%
CC(C)C1N=C(c2ccc3c(c2)OCO3)CC(c2ccccc2O)N1 (centres undefined)	-12%	11µM*	-83%	?
Cc1[nH]c2ccccc2c1/C=N/Nc1ccc([N+](=O)[O-])cc1	4%	2.8µM*	-5%	?
CCN(CC)CCSc1nc2c([nH]1)c(=S)n(C)c(=O)n2C	1%	?	-7%	5.6µM*
CCN(CC)CCNC(=O)Nc1ccc2c(c1)N(Cc1ccccc1)C(=O)c1ccccc1S2	nt	?	i	-20%
Cc1ccc(Cl)cc1N(C)C(=O)c1cc2ccc3cccnc3c2[nH]1	nt	?	-22%	-3%
CC(N)C(=O)NCC(=O)NC1CSSCC(C(=O)O)NC(=O)C(CO)NC(=O)C(C(C)O)NC(=O)C(Cc2ccccc2)NC(=O)C(C(C)O)NC(=O)C(CCCCN)NC(=O)C(Cc2c[nH]c3ccccc23)NC(=O)C(Cc2ccccc2)NC(=O)C(Cc2ccccc2)NC(=O)C(CC(N)=O)NC(=O)C(CCCCN)NC1=O (centres undefined)	-5%	nt	nt	nt
COc1ccc(N2C(=O)C(CC(=O)Nc3ccccc3)N(CCC3=CCCCC3)C2=O)cc1 (centres undefined)	nt	-5%	i	-16%
Cc1c(Cl)cccc1Nc1nc(NCCO)c2ccccc2n1	10%	2.5µM*	-19%	?
CC(C)CCNC(=O)c1ccc(Cn2c(=O)c3cccn3c3cccnc32)cc1	nt	10%	i	23%
CCCCCn1c(=N)n(CC(O)COc2cccc(C)c2)c2ccccc21 (centres undefined)	nt	11µM*	-52%	?
CCc1nc2ccccc2n1CC(=O)N1CCN(S(=O)(=O)c2cccc(C(F)(F)F)c2)CC1	0%	0%	i	3%
CCCCNC(=O)CCCN1C(=O)c2ccccc2Sc2ncccc21	nt	6%	i	0%
Cc1ccc(-c2c(C(=O)N3CCN(c4cccc(C)c4)C(C)C3)oc(=O)c3ccccc23)cc1 (centres undefined)	0%	?	-30%	-1%
O=C1N[C@@H](Cc2c[nH]c3ccccc23)COC(=O)[C@@H](Cc2ccc(F)cc2)C/C=C\C[C@H]1CC(=O)N(CCO)Cc1ccccc1	-6%	8.9µM*	-1%	?
O=C(CCCN1C(=O)/C(=C/c2ccccc2)SC1=S)N1CCOCC1	3%	8.9µM*	-20%	?
Cc1ccccc1OCCCCCCN1CCNCC1	7%	2.2µM*	-12%	2%
COc1ccc(N2C(=O)C(CN3CCCCC3)C2c2ccccc2)cc1 (centres undefined)	14%	?	0%	-5%
